# Results: the supplement of paper PMC6555819
# Tests used:
# Experiment in all cases: PBM binding z-score (relative to random genomic background probes); higher = stronger binding; sequences stand for … in GC…GCGATTGACAGCGTAGAATGAAGG
# [1] = system: FXR:RXRa (NR concentration 270 nM, RXRa partner concentration 90 nM)
# Method in brief: (§1)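 Regression normalization was applied to scanned fluorescence from custom Agilent 4×180K protein-binding microarrays. Before scanning, arrays were incubated 1 h with ligand-free nuclear receptor dimers, and binding was detected with antibodies against each partner (one per run). Binding z-scores use the random background probes as reference.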
# [2] = system: LXRa:RXRa (NR concentration 270 nM, RXRa partner concentration 90 nM)
# Method in brief: as §1
# [3] = system: LXRa homodimer (NR concentration 270 nM)
# Method in brief: as §1
# [4] = system: LXRb:RXRa (NR concentration 270 nM, RXRa partner concentration 90 nM)
# Method in brief: as §1
# [5] = system: LXRb homodimer (NR concentration 270 nM)
# Method in brief: as §1
# [6] = system: PPARa:RXRa (NR concentration 270 nM, RXRa partner concentration 90 nM)
# Method in brief: as §1
# [7] = system: PPARg:RXRa (NR concentration 180 nM, RXRa partner concentration 90 nM)
# Method in brief: as §1
# [8] = system: PPARg:RXRa 270nM:90nM, anti-RXR (NR concentration 270 nM, RXRa partner concentration 90 nM)
# Method in brief: as §1
# [9] = system: PPARg:RXRa 30nM:10nM, anti-RXR (NR concentration 30 nM, RXRa partner concentration 10 nM)
# Method in brief: as §1
# [10] = system: PPARg:RXRa 90nM:30nM, anti-RXR (NR concentration 90 nM, RXRa partner concentration 30 nM)
# Method in brief: as §1
# [11] = system: PPARg:RXRa DBDmut IVT, anti-RXR (DBD mutation: RXRa K156A/R161A, NR concentration 270 nM, RXRa partner concentration 90 nM)
# Method in brief: as §1
# [12] = system: PPARg:RXRa IVT, anti-PPARg (NR concentration 270 nM, RXRa partner concentration 90 nM)
# Method in brief: as §1
# [13] = system: PPARg DBDmut:RXRa IVT, anti-PPARg (DBD mutation: PPARg1 K132A/R137A, NR concentration 270 nM, RXRa partner concentration 90 nM)
# Method in brief: as §1
# [14] = system: PPARg DBDmut IVT, anti-PPARg (DBD mutation: PPARg1 K132A/R137A, NR concentration 270 nM)
# Method in brief: as §1
# [15] = system: PPARg homodimer (NR concentration 180 nM)
# Method in brief: as §1
# [16] = system: PXR:RXRa (NR concentration 270 nM, RXRa partner concentration 90 nM)
# Method in brief: as §1
# [17] = system: PXR homodimer (NR concentration 270 nM)
# Method in brief: as §1
# [18] = system: RARa:RXR (NR concentration 270 nM, RXRa partner concentration 90 nM)
# Method in brief: as §1
# [19] = system: RARa homodimer (NR concentration 270 nM)
# Method in brief: as §1
# [20] = system: RARb:RXRa (NR concentration 270 nM, RXRa partner concentration 90 nM)
# Method in brief: as §1
Sequence,PBM binding z-score [1],PBM binding z-score [2],PBM binding z-score [3],PBM binding z-score [4],PBM binding z-score [5],PBM binding z-score [6],PBM binding z-score [7],PBM binding z-score [8],PBM binding z-score [9],PBM binding z-score [10],PBM binding z-score [11],PBM binding z-score [12],PBM binding z-score [13],PBM binding z-score [14],PBM binding z-score [15],PBM binding z-score [16],PBM binding z-score [17],PBM binding z-score [18],PBM binding z-score [19],PBM binding z-score [20]
ACAGACAGGTGAGTTAAGGTAACTCAGCTGGACG,0.488,-0.196,-0.499,-0.279,-0.347,0.226,0.637,0.279,0.254,0.0651,0.272,0.601,0.0974,0.513,0.279,0.151,-0.384,1.29,-0.525,0.48
CCAGACAGGTGAGAAGGGAACTCAGCCTCGATTA,-0.0941,-0.0473,0.111,-0.208,-0.526,-0.0624,0.318,0.174,-0.465,-0.306,0.589,0.343,-0.35,-0.943,0.62,-0.225,0.169,-0.0265,0.727,0.228
CCAGACAGGTGAAAGGTAAGTCAGTCTGGTACGC,0.207,0.575,-0.142,0.505,-0.505,2.87,4.52,5.14,3,4.82,2.21,2.43,-0.386,-0.609,0.848,0.517,-0.131,1.06,0.44,1.14
ATCTCTAGGTAGAGTTCAGTGAAAGATCGATAGA,0.805,1.62,1.28,1.2,0.516,1.78,1.1,2.33,0.898,1.93,0.277,0.789,1.33,0.623,0.95,2.52,2.07,1.22,0.329,1.82
ACAGACAGGTGAGTGAAGGTGACTCAGCTGGACG,0.162,-0.00172,-0.654,-0.308,-0.35,0.592,0.8,0.28,-0.492,-0.01,0.718,1.24,0.42,-0.00311,-0.248,-0.0313,-0.405,0.49,0.0445,0.935
TCTATTAGTTGAAGGGCCACCGACGAGTCCGTTT,0.67,0.709,0.433,0.782,0.195,0.892,0.0935,2.33,3.78,3.03,2.33,0.338,0.273,0.346,1.31,0.576,0.557,0.817,1.15,1.07
CCTATTAGTTGACCACAAGGGCAACCGAAGCTCG,0.713,0.65,0.493,0.591,0.786,0.698,0.53,0.203,0.1,0.256,0.687,0.913,0.619,0.658,1.46,0.841,1,0.762,1.46,1.49
TCATATAGGTAATACAGCTGAAAGTCGGCATCTA,0.752,0.674,-0.0282,0.475,0.431,1.14,0.839,2.26,3.95,3.15,4.01,1.94,0.896,1.18,1.1,0.684,-0.0774,0.947,0.987,0.188
TAGACTAGGTCATTGGGCCAGTATAGTACGCATC,3.51,2.61,0.548,1.56,0.785,3.89,5.62,5.24,2.45,4.58,5.72,6.51,1.28,0.786,1.15,1.2,0.294,1.65,0.657,3.45
TTACCTAGGTGAAGGTCGTTGATCCCTCTGTAGA,2.2,1.82,-0.334,1.6,-0.843,2.32,1.4,2.36,0.624,1.55,2.92,3.84,0.00137,-0.113,0.298,1.16,0.136,1.48,-0.66,1.45
CCTACTGGGCCAAAGGTCATGGATTCCAATGCTC,5.14,5.37,2.61,5.06,0.296,6.56,12,9.45,10.3,10.5,5.34,6.68,-0.19,-0.578,2.93,5.44,0.496,6.58,0.489,4.92
TCACCAAGGTGAAAGGTCGTTGATGCACGCCTTG,3.32,3.01,-0.0102,2.68,-0.932,5.28,7.74,7.39,6.81,7.43,3.13,4.81,0.292,0.0423,0.508,3.77,-0.165,4.87,-0.322,3.17
ATCTCTAGGGAAAAGTTCAGTGAATCCCGAGGAT,-0.0297,0.401,0.405,0.302,0.328,2.67,4.59,5.66,3.84,5.64,-0.096,1.64,0.313,0.383,0.686,1.42,0.706,0.616,0.196,1.77
CCGACTGGGGCAAGGTTACCGTAACGCACAGCCA,0.11,0.127,-0.449,0.456,-1.12,1.87,2.6,3.45,0.963,2.8,3.53,3.71,-0.69,-1,-0.362,0.043,-0.221,0.745,-0.534,1.69
ACATACAGGTGATGAAGGTAACTCAGGCTATCAT,0.328,0.419,0.233,0.198,-0.055,0.484,1.06,0.534,0.477,0.425,1.27,1.16,1.17,0.566,0.36,0.132,0.441,0.745,0.688,0.588
CCTCGGAGGACAGACGGTCAGAGCTGTCCGCTTT,-0.245,-0.454,-0.415,-1.1,-0.8,-0.791,-0.705,-1.01,-1.36,-0.797,-0.634,-0.745,-1.14,-1.66,-0.576,-0.726,-0.42,-0.842,-0.616,1.23
TATACAGGGTCAAAGGCCGGAGTACGAATGTCGA,6.93,6.1,2.37,4.53,2.31,6.26,7.67,6.73,4.47,6.51,2.46,4.9,2.77,1.88,2.2,3.97,0.381,5.47,1.43,4.27
GCTACTGGGGCAAAGCAGGTTACCATAAGGTTGG,0.552,0.174,-0.316,0.4,-0.276,2.24,2.37,2.63,0.398,1.52,6.4,5.54,0.032,-0.0829,0.182,0.319,-0.456,0.495,-0.534,1.12
ATCGAAATGTCGAAGGTGAGTATACCCACCCGAA,-0.36,-0.333,-0.285,-0.254,-0.151,0.29,0.913,0.538,0.133,0.522,-1.11,0.391,0.818,0.244,-0.161,-0.253,-0.511,0.116,-0.269,0.495
